Measurements reported in PubChem BioAssay.
The source made the active and inactive calls.

Columns and labels:
[1] = tested on: PRMT1 (protein arginine N-methyltransferase 1); experiment: PRMT1 binders on small-molecule microarrays, primary screen, biochemical, small-molecule microarray, 635 nm fluorescence (AID 1088); details: small-molecule microarray binding, higher = more signal;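 further: binding of Prmt1 protein to compounds spotted on small-molecule microarray slides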
[2] = yeast growth modulation, basal conditions, primary screen, YJM789 clinical isolate, OD600, 24 h (AID 1089);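 further: growth of clinical yeast isolate S. cerevisiae YJM 789 seeded 1000 cells per well; test concentration not given here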; details: S. cerevisiae YJM789 growth, higher = more signal, called active from +8 up or from −8 down
[3] = fission yeast growth modulation, primary screen, strain 972, OD600, 24 h, no modulator (AID 1090);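 further: basal condition with compound alone and no growth modifier present; test concentration not given here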; details: S. pombe 972 growth, higher = more signal, called active from +8 up or from −8 down
[4] = S. cerevisiae growth modulation with rapamycin, primary screen, strain BY4716, OD600, 96 h (AID 1091); details: higher = more signal, called active from +8 up or from −8 down; further: test concentration not given here
[5] = target: Torsin-1A-interacting protein 2 (Homo sapiens) (UniProt Q8NFQ8); experiment: LULL1 binders on small-molecule microarray, primary screen, cell lysate, human LULL1 lysate, 635/667 nm fluorescence (AID 1092); details: hLULL1 lysate binding, 635 nm fluorescence, higher = more signal;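 further: probe is lysate of COS7 cells overexpressing human LULL1; score merges per-feature 667 nm fluorescence with signal-to-noise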
Chain of Torsin-1A-interacting protein 2 (Homo sapiens) (Q8NFQ8 whole entry, looked up): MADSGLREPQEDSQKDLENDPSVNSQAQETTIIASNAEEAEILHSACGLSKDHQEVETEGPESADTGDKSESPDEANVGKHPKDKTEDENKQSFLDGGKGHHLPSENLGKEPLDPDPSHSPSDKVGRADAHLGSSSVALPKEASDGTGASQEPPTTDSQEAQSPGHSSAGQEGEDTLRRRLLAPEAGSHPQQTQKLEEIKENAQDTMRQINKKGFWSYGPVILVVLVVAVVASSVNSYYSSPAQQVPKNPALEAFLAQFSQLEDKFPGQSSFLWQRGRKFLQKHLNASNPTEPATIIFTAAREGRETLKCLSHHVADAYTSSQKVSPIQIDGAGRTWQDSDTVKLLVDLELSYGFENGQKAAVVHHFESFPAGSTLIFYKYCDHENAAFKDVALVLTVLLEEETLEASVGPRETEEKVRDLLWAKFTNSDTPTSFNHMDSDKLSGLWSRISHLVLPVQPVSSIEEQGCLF

[6] = E. coli growth modulation, two-sided OD650, primary screen, E. coli filamentation project, strain DRC41, 24 h (AID 1093); details: OD650, 24 h, higher = more signal, called active from +8 up or from −8 down;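 further: MC1000 strain lacking acrAB efflux and sulA so SOS filamentation is blocked; test concentration not given here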
[7] = small-molecule microarray binders of probe aLefty2, primary screen, biochemical, biotinylated probe, 635/667 nm fluorescence (AID 1094); details: higher = more signal;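 further: score merges spot fluorescence near 667 nm with spot signal-to-noise ratio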
[8] = tested on: Noggin (protein binding on small-molecule microarray); experiment: Noggin binders on small-molecule microarray, primary screen, biochemical, 635/667 nm fluorescence (AID 1095); details: 635 nm fluorescence, higher = more signal;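 further: score merges 667 nm feature fluorescence with signal to noise over triplicate slides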
[9] = target: Neurogenic locus notch homolog protein 3 (Homo sapiens) (UniProt Q9UM47); experiment: NOTCH3 binders on small-molecule microarray, primary screen, biochemical, 635/667 nm fluorescence (AID 1096); details: NOTCH3 binding, 635 nm fluorescence, higher = more signal
Chain of Neurogenic locus notch homolog protein 3 (Homo sapiens) (Q9UM47 whole entry, looked up): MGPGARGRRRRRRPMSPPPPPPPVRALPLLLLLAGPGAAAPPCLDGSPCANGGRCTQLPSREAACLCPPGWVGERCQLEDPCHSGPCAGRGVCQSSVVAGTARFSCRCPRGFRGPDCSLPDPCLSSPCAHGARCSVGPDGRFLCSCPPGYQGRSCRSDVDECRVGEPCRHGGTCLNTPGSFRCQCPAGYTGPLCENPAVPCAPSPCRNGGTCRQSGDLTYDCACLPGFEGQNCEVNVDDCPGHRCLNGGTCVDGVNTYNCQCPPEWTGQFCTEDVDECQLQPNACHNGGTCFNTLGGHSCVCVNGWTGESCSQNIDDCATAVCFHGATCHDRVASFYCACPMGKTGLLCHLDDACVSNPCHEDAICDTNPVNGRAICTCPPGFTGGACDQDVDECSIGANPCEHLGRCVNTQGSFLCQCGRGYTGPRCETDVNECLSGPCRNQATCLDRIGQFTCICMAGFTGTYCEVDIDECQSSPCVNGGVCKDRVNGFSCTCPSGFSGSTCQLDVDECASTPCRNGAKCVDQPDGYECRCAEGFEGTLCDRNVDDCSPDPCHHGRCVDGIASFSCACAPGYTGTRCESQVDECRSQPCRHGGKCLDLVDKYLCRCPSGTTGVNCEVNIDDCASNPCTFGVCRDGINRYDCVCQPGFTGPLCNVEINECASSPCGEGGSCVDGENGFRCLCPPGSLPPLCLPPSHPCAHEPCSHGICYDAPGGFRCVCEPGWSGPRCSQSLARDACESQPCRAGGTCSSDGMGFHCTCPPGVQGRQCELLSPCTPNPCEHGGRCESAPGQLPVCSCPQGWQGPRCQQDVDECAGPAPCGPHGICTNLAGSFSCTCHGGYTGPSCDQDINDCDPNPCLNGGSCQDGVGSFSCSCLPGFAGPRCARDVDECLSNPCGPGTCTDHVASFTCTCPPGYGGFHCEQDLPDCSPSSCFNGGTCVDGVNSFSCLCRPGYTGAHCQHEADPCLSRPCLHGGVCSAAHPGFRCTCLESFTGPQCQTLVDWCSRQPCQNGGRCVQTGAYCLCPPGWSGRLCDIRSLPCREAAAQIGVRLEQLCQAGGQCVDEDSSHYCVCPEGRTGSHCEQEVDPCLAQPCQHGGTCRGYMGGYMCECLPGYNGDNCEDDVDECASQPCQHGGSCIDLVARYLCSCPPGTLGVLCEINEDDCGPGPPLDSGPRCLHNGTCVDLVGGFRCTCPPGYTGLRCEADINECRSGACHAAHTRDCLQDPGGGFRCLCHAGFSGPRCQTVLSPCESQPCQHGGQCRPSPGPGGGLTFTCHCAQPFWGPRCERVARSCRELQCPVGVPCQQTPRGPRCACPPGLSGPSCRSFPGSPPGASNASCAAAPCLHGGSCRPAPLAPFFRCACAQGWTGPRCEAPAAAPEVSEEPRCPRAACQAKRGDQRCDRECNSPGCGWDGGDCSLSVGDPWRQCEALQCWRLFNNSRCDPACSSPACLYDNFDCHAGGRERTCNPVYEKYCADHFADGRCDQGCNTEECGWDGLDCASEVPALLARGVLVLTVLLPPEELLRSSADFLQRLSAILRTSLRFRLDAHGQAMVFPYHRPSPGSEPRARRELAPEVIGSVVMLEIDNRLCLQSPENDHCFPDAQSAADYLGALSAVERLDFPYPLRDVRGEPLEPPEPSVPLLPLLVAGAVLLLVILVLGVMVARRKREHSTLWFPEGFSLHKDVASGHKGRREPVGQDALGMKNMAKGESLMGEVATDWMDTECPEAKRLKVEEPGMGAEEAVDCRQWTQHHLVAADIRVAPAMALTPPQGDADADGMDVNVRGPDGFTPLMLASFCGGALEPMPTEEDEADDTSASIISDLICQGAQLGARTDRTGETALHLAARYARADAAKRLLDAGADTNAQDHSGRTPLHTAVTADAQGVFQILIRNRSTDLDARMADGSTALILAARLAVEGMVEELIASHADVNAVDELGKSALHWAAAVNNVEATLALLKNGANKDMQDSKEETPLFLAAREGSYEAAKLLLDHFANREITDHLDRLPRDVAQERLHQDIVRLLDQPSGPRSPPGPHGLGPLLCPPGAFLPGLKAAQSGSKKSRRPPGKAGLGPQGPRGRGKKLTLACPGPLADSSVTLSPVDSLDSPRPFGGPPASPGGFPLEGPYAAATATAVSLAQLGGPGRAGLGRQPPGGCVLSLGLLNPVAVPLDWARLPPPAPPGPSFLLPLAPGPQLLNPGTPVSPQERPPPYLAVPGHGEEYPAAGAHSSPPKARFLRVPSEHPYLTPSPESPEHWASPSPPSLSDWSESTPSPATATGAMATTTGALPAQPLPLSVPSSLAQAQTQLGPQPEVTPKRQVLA

[10] = small-molecule microarray binders of probe aEGFR, primary screen, biochemical, biotinylated probe, 635/667 nm fluorescence (AID 1097); details: higher = more signal;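 further: probe is a biotinylated anti-EGFR antibody binding compounds printed on slides; score combines fluorescence near 667 nm and signal to noise of each spot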

| Structure (SMILES) | composite z-score [1] | z-score [2] | z-score [3] | z-score [4] | composite z-score [5] | z-score [6] | composite z-score [7] | composite z-score [8] | composite z-score [9] | composite z-score [10] |
| --- | --- | --- | --- | --- | --- | --- | --- | --- | --- | --- |
| O=C1C[C@@H](O)[C@@H](O)[C@@H]2[C@@H]3C(=O)N(C4CCCCC4)C(=O)[C@@H]3CC[C@H]12 | 0.387 | -0.16 (inactive) | -0.268 (inactive) | 0.0415 (inactive) | 0.294 | 0.666 (inactive) | -0.185 | 0.467 | 0.786 | -0.127 |
| COC(=O)[C@@H]1N=C(c2ccc(OCCCO)cc2)O[C@@H]1c1ccccc1N=[N+]=[N-] | 1.5 | -2.6 (inactive) | -7.5 (inactive) | -1.15 (inactive) | 3.01 | 1.2 (inactive) | 0.19 | -0.179 | 0.487 | -0.027 |
| COc1ccc(O[C@H]2C=C[C@@H](c3ccccc3)O[C@@H]2COC(=O)N2CCCCC2)cc1 | 0.38 | 0.523 (inactive) | -0.897 (inactive) | 0.156 (inactive) | -0.616 | 0.555 (inactive) | 0.0116 | 0.0935 | -1.08 | -0.0527 |
| C#C[C@@H]1Oc2ccccc2S(=O)(=O)N2CCC[C@H]12 | -1.07 | -0.0284 (inactive) | 0.809 (inactive) | -2.55 (inactive) | -0.875 | -1.1 (inactive) | 0.0886 | 0.18 | -0.176 | 0.056 |
| CCOC(=O)[C@H](Cc1ccccc1)NC(=O)CCC1CC(OC(=O)NCc2ccc3c(c2)OCO3)CC2(CCCC(COC(=O)NCC(c3ccccc3)c3ccccc3)O2)O1 (stereo not given in full) | 1.16 | 0.668 (inactive) | 0.9 (inactive) | 0.687 (inactive) | 2.34 | 0.454 (inactive) | -0.0485 | 0.955 | 1.06 | -0.157 |
| CO[C@@H]1COC(=O)CCC[C@@H](C)[C@H](OC)COC(=O)CCC[C@H]1C | 0.408 | 0.376 (inactive) | 0.852 (inactive) | 0.294 (inactive) | -0.431 | -0.0526 (inactive) | -0.234 | 0.6 | 0.636 | -0.0967 |
| COc1ccc(-c2ccc3c(n2)CCCN3CC(O)CN2CCCc3nc(C)c(C)cc32)cc1 (stereo not given) | 1.43 | 0.0222 (inactive) | -0.411 (inactive) | -1.43 (inactive) | 1.13 | 0.682 (inactive) | 0.429 | 0.824 | 1.1 | 0.243 |
| CCc1cc2c(nc1CC)CCN(CCC(C)=NOC(C)CN1CCCc3nc(C)c(C)cc31)C2 (stereo not given) | 1.37 | -2.1 (inactive) | -1.74 (inactive) | -1.28 (inactive) | 1.41 | 0.517 (inactive) | 0.696 | 1.13 | 0.986 | 0.391 |
| COCCOC(=O)N1C(=O)[C@@]2(c3cc(C#CC4(O)CCCCCC4)ccc31)[C@H](C(=O)N1CCN(c3ncccn3)CC1)[C@H]1C(=O)O[C@H](c3ccccc3)[C@H](c3ccccc3)N1[C@@H]2c1ccc(OCCO)cc1 | 1.53 | 2.12 (inactive) | 1.35 (inactive) | 5.93 (inactive) | 2.61 | 2.25 (inactive) | -0.0075 | 1.64 | 1.08 | 0.0779 |
| C/C=C\[C@@H](NCc1ccccc1Br)[C@@H](O)Cc1ccccc1 | -0.0523 | -1.81 (inactive) | -13.8 (active) | -1.64 (inactive) | -0.0942 | -0.734 (inactive) | 0.149 | -1.52 | -0.735 | -0.455 |
| CO[C@@H]1COC(=O)CCC[C@@H](C)[C@H](OC)COC(=O)[C@H](Cc2ccccc2)NC(=O)CC=C[C@H]1C | -0.256 | 0.449 (inactive) | -0.529 (inactive) | -0.341 (inactive) | -2.01 | 0.0728 (inactive) | -0.178 | 0.76 | -1.25 | -0.127 |
| COCCCNC(=O)[C@@]1(CCS(=O)(=O)c2ccccc2)N=C(c2ccc(OCCCO)cc2)O[C@H]1c1ccccc1 | 1.38 | -0.67 (inactive) | -0.692 (inactive) | -0.757 (inactive) | 3.43 | 2.54 (inactive) | 0.888 | 0.0483 | -0.0936 | 0.592 |
| O=C1CCCC2OC12C(O)CCc1ccccc1 (stereo not given) | -0.071 | 0.238 (inactive) | 0.211 (inactive) | 0.164 (inactive) | -0.0258 | 0.454 (inactive) | -0.215 | 0.373 | 0.0248 | 0.395 |
| C=CC[C@@H]1C=C[C@H](ON=Cc2ccc(C(=O)N3[C@H](c4ccc(C)cc4)[C@@H](C)CC[C@H]3C(=O)OC)cc2)[C@@H](CO)O1 | 0.537 | -1.33 (inactive) | -0.119 (inactive) | -0.733 (inactive) | 0.531 | 1.35 (inactive) | -0.0741 | 0.709 | 0.162 | -0.0223 |
| CCCC=C(CCC)[C@@H](NC(=O)c1ccc(-c2ccccc2)cc1)c1ccc(C(=O)OC)cc1 | 0.665 | 0.806 (inactive) | 1.77 (inactive) | 1.93 (inactive) | 3.33 | -0.665 (inactive) | 0.0997 | 0.0811 | 1.07 | -0.022 |
| CCOC(=O)CCN1C(=O)[C@H]2[C@H]3[C@H](O)C=CC(=O)[C@@H]3CC[C@H]2C1=O | 0.0492 | 0.595 (inactive) | 0.361 (inactive) | 1.42 (inactive) | 0.215 | 0.399 (inactive) | -0.239 | 0.641 | 0.629 | 0.0439 |
| CC(C)=NOCc1ccc(-c2cc(-c3ccccc3)no2)cc1 | -1.06 | 0.237 (inactive) | 0.256 (inactive) | 0.213 (inactive) | 0.108 | 0.383 (inactive) | -0.252 | 0.429 | 0.152 | -0.163 |
| CO[C@@H]1COC(=O)CC=C[C@@H](C)[C@@H]2C=C[C@H](O)[C@@H](COC(=O)CCC[C@H]1C)O2 | 1.43 | -0.199 (inactive) | 0.498 (inactive) | -0.181 (inactive) | -1.78 | 0.206 (inactive) | -0.075 | 1.65 | -0.076 | -0.15 |
| O=C1[C@H]2[C@H]3[C@H](O)[C@H](O)CC(=NOC[C@@H](O)COCc4ccco4)[C@H]3CC[C@H]2C(=O)N1c1cccc(Oc2ccccc2)c1 | -0.267 | -0.19 (inactive) | 0.549 (inactive) | -0.502 (inactive) | -0.306 | 0.354 (inactive) | -0.172 | 1.55 | -0.413 | -0.174 |
| CCOC(=O)C[C@H]1[C@H](OC(=O)c2cc3ccccc3oc2=O)[C@@H](NC(=O)c2ccc3ccccc3n2)c2cc(OCCCO)ccc2N1C(=O)c1ccccc1 | 0.5 | 0.282 (inactive) | -0.738 (inactive) | 0.156 (inactive) | 0.413 | 0.471 (inactive) | -0.0171 | 0.603 | 0.724 | 0.0745 |
| CCOC(=O)[C@H](CC(C)C)NC(=O)CCC1CC(OC(=O)NCCc2ccc(F)cc2)CC2(CCCC(COC(=O)NCc3ccccc3)O2)O1 (stereo not given in full) | 1.57 | -0.341 (inactive) | -0.265 (inactive) | 0.707 (inactive) | 2.24 | -0.206 (inactive) | -0.0778 | 1.46 | 0.828 | 0.0338 |
| COc1ccc([Si](C)(C)[C@@H]2[C@@H](CC(=O)N3CCC[C@H]3CO)O[C@]3(C(=O)N(Cc4cccc(N5CCC5=O)c4)c4ccccc43)[C@H]2C)cc1 | 1.54 | -0.569 (inactive) | -0.184 (inactive) | 0.284 (inactive) | 2.64 | 0.37 (inactive) | -0.0204 | 1.5 | 1.15 | -0.0953 |
| CC1CC/C=C\[C@H]2OC34C=CCN(C(C)C)C(=O)[C@H]3N(CCCO)C(=O)[C@@H]4C2C(=O)O1 (stereo not given in full) | 1.04 | -1.36 (inactive) | -1.14 (inactive) | -0.24 (inactive) | 1.29 | 1.14 (inactive) | 0.131 | -1.42 | -0.344 | -0.214 |
| Cn1c(=O)n2n(c1=O)[C@H]1[C@H](O)[C@@H]3O[C@@H]3C(=NOC[C@@H](O)COCc3ccco3)[C@H]1CC2 | 0.188 | 0.0859 (inactive) | 0.171 (inactive) | -0.36 (inactive) | 0.14 | -0.0342 (inactive) | -0.171 | 0.426 | 0.775 | 0.0574 |
| CCOC(=O)NN=C1C[C@@H](O)[C@@H](O)[C@@H]2[C@@H]3C(=O)N(C4CCCCC4)C(=O)[C@@H]3CC[C@H]12 | 0.314 | 0.351 (inactive) | 0.458 (inactive) | 0.529 (inactive) | 0.746 | -0.931 (inactive) | -0.139 | 0.315 | 0.213 | -0.0776 |
| COCCOC(=O)N1C(=O)[C@@]2(c3cc(C#Cc4ccc(OC)cc4)ccc31)[C@H](C(=O)N1CCN(c3ncccn3)CC1)[C@H]1C(=O)O[C@H](c3ccccc3)[C@H](c3ccccc3)N1[C@@H]2c1ccc(OCCO)cc1 | 1.55 | 2.04 (inactive) | 1.46 (inactive) | 5.06 (inactive) | 2.12 | -0.371 (inactive) | 0.192 | 0.918 | 1.11 | 0.232 |
| COC(=O)[C@@]1(Cc2ccc(OC)cc2)[C@H]2c3cc(C(=O)N4CCCC4)n(Cc4cc(F)c(F)c(F)c4)c3C[C@H]2CN1C(=O)c1ccccc1 | 1.25 | 0.68 (inactive) | 1.39 (inactive) | 7.41 (inactive) | 3.39 | -1.19 (inactive) | 1.44 | -0.131 | 1.01 | 1.17 |
| CC(C)(C)OC(=O)CC[C@]1(C(N)=O)COC(c2ccc(OCCCO)cc2)=N1 | 1.09 | 0.0433 (inactive) | -0.391 (inactive) | 0.0262 (inactive) | 3.09 | 0.308 (inactive) | 0.65 | 0.115 | 0.849 | 0.34 |
| CCCNC(=O)[C@@H]1c2ccccc2C(=O)N(Cc2ccccc2Cl)[C@H]1c1ccc(CO)cc1 | 1.55 | -0.0545 (inactive) | -0.64 (inactive) | 0.152 (inactive) | 2.47 | 2.2 (inactive) | 0.102 | 0.751 | 1.05 | 0.116 |
